# Only a selection was taken, and hits are over-represented in it overall.
# CendR NRP1 mod: modulators of CendR peptide binding to human neuropilin-1. O14786. FAM-RPARPAR peptide binding to NRP-1, fluorescence polarization. inhibition, % at 25 µM. 360,000 compounds, 0.85% hits. AID 602438;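 active means inhibition or corrected inhibition above about 18%, plus a signal ratio from 0.5 to 1.5, limit read from the data, passing the limit was not always enough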
# ARNT-TACC3 inh: ARNT/TACC3 interaction disruption; Q9Y6A5; AlphaScreen His-ARNT PAS-B/GST-TACC3 binding, luminescence; TACC3 fragment carries E629A point mutation; inhibition, % at 9.99 µM; 390,000 compounds, 0.66% hits; AID 623870;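 active means mean inhibition of replicates at least 50% and at least half of replicates each reaching 50%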
# ALR inh: human ALR oxidase inhibition via reduced H2O2. P55789. purified ALR, DTT oxidation, H2O2 HRP-luminol luminescence. inhibition, % (test concentration not listed). 290,000 compounds, 3.8% hits;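 active means mean replicate inhibition above about 79%, with every replicate also reaching it, limit read from the data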
# PDI turbidity: PDI (human) enzyme inhibition; 350,000 compounds, 0.052% hits; P07237; inhibition, % at 10 µM; PDI insulin aggregation turbidity, A650, 90 min;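 active means mean inhibition across replicates of 30% or more, whatever share of single replicates reach that level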
# Target sequence (P07237 whole entry, looked up): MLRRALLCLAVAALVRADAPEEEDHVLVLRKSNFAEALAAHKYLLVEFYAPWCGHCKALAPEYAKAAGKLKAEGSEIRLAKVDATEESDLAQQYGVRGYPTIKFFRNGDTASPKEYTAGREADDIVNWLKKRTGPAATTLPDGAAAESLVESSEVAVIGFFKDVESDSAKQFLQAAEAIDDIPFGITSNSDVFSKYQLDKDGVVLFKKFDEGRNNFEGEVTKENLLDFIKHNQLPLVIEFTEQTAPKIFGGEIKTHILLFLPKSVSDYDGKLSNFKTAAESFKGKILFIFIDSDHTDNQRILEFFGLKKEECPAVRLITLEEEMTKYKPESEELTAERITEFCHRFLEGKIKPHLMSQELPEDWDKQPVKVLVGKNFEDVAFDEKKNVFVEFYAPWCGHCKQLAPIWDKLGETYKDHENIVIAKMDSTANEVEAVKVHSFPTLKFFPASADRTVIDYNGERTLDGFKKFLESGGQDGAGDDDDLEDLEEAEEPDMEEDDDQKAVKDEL
# ERp5 block: inhibitors of human ERp5 | Q15084 | ERp5 insulin aggregation, absorbance 650 nm, 90 min | inhibition, % at 9.99 µM | 350,000 compounds, 0.05% hits | AID 651711;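 active means mean replicate inhibition above about 25%, with every replicate also reaching it, limit read from the data, passing the limit was not always enough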
# PglD inh: inhibitors of Campylobacter jejuni PglD acetyltransferase. purified PglD enzyme, DTNB colorimetric CoA detection. inhibition, % at 12.5 µM. 360,000 compounds, 0.098% hits. AID 602405; in the data active means inhibition above about 16%, passing the limit was not always enough
# A number is an active result; . = inactive; / = not tested or not shown; ! = a repeat was not active.
SMILES,CendR NRP1 mod,ARNT-TACC3 inh,ALR inh,PDI turbidity,ERp5 block,PglD inh
COC(=O)CSc1ccccc1C(=O)OC,.,.,.,.,.,.
CC12CN3CC(C)(CN(C1)C3c1cc(Br)ccc1O)C2=O (stereo unspecified),.,.,.,.,.,.
C[C@H]1CN([C@@H](C)CO)S(=O)(=O)c2ccc(C#Cc3ccccc3)cc2O[C@@H]1CN(C)S(=O)(=O)c1cn(C)cn1,/,.,/,/,.,.
N#C/C(=C\c1cc2c(cc1Br)OCO2)C(=O)NCC1CCCO1 (stereo unspecified),.,.,97.6,.,.,/
COC(=O)c1cc(NC(=O)CSC2=NCCS2)cc(C(=O)OC)c1,.,.,98,.,.,/
Cc1cc(C(=O)Nc2cccc3c2O[C@@H](CN(C)Cc2ccc(Cl)c(Cl)c2)[C@@H](C)CN([C@H](C)CO)C3=O)n(C)n1,/,.,/,/,.,.
O=C(CSC1=NS(=O)(=O)c2ccccc21)Nc1ccccc1,.,.,99,/,.,.
CC=Cc1ccc2n(c1=O)C[C@@H]1[C@@H](CO)[C@H](C(=O)N3CCCCC3)[C@H]2N1Cc1ccccn1 (mixture of isomers),/,.,/,/,.,.
O=C(C1CCCC1)N1[C@H](CO)[C@H](c2ccccc2)C12CN(CCC(F)(F)F)C2,/,/,/,/,.,/
CCOC(=O)Nc1cc2c(c(N)n1)N=C(c1ccccc1)CN2,.,8.7,/,.,.,/
CCN(CC)c1ccc(NC(=O)CSC(=O)c2ccccc2)cc1,.,.,99.2,.,.,.
COc1ccc(/C=C/C(=O)Nc2ccccc2F)cc1S(=O)(=O)N1CCOCC1,.,.,.,.,.,.
CCN1CCN(C(c2ccc(C(F)(F)F)cc2)c2ccc3cccnc3c2O)CC1 (stereo unspecified),.,80,.,.,.,.
C[C@@H]1CN([C@@H](C)CO)S(=O)(=O)c2ccc(C#CC3CCCC3)cc2O[C@H]1CN(C)C,/,/,/,/,.,.
N#C[C@H]1[C@@H](c2ccccc2)[C@H](CO)N1C(=O)Cc1ccccc1,/,.,/,/,.,.
CC1(C)C(=O)OC(c2cc(Br)ccc2O)C(C)(C)C1=O (stereo unspecified),.,.,98,.,/,.
CO[C@@H]1CN(C)C(=O)c2cc(NS(=O)(=O)c3ccc(Oc4ccccc4)cc3)ccc2OC[C@H](C)NC[C@H]1C,/,.,/,/,.,.
O=C(Nc1ccc(SC(F)F)cc1)C1CC(=O)N(Cc2ccccc2)C1 (stereo unspecified),.,.,95,.,.,.
Cc1cc(C)cc(OCc2ccc(C(=O)O)o2)c1,.,.,.,.,/,.
CC(=O)C1=C(c2ccccc2)NC(=S)NC1c1cc(Cl)c(OC(C)C)c(Cl)c1 (stereo unspecified),.,.,.,.,/,.
Cc1ccc(N2NC(=O)/C(=C/c3ccc(-c4ccc(Cl)c(C(=O)O)c4)o3)C2=O)cc1,.,/,99,.,.,.
CC(C)C(=O)c1ccc(O)c(O)c1,.,.,99,.,.,.
CCc1ccc(/C=N/Nc2ncnc3nc[nH]c23)cc1,.,.,81,.,.,/
CCC(=O)N1C[C@@H](C)[C@H](OC)CN(C)C(=O)c2cc(NC(=O)Nc3cccc(F)c3)ccc2OC[C@@H]1C,/,.,/,/,.,.
CCOC(=O)[C@H]1[C@H]2COc3ccc(OC)cc3[C@@H]2N2C(=O)CN(Cc3ccco3)C(=O)[C@@]12C,22,.,.,.,.,.
SMILES,CendR NRP1 mod,ARNT-TACC3 inh,ALR inh,PDI turbidity,ERp5 block,PglD inh
Cc1snnc1C(=O)NC(=S)Nc1ccccc1,.,.,92,.,.,.
COc1ccccc1N1C(=O)CC(Nc2ccc(N3CCOCC3)cc2)C1=O (stereo unspecified),.,.,100,.,/,.
Cc1ccc(Nc2nc(N)nc(CN3CCN(C)CC3)n2)cc1,.,.,.,.,/,.
COC(=O)c1ccn(C(=O)c2ccc(Cl)cc2)n1,27.5,.,.,.,/,.
CCOc1ccc(-c2cc3nc(C4CCN(C(=O)OC(C)(C)C)CC4)c(C(=O)O)cn3n2)cc1,.,.,98.0,.,/,.
O=C1C(C=NCc2ccccn2)=C(O)c2ccccc21,.,66,.,.,.,.
CC(=O)c1c(O)cc(C)n(-c2ccc(F)cc2)c1=O,.,.,.,.,.,/
CN(C[C@H]1[C@@H](c2ccccc2)[C@@H](CO)N1C(=O)C1CC1)C(=O)c1ccccn1,/,.,/,/,/,.
Cc1cc(C(=O)N/N=C/c2ccc(C)s2)n[nH]1,18,/,/,.,.,.
CC(=O)c1cccc(OCc2cc(C(=O)NC3CCN(Cc4ccccc4)CC3)no2)c1,28,.,.,.,.,.
COc1ccc(C(=O)Oc2ccc(/C=N/NC(=O)c3ccccc3OC)cc2[N+](=O)[O-])cc1,.,/,/,.,/,.
CCn1c(SCC(=O)OCc2ccccc2)nc2c1c(=O)n(C)c(=O)n2C,.,.,99,.,/,.
Cc1ccc(C(=O)NCC(=O)OC(C)C(=O)Nc2ccccc2[N+](=O)[O-])s1 (stereo unspecified),.,.,.,.,.,.
Cc1ccc(-c2nc3ccccc3nc2Cl)cc1,.,.,91.4,.,.,/
CN(C)c1ccc(CNC(=O)c2ccc(CNc3c(N4CCCCC4)c(=O)c3=O)cc2)cc1,.,.,98.1,.,.,.
COc1ccccc1C#Cc1cnc2c(c1)C(=O)N([C@H](C)CO)C[C@@H](C)[C@H](CN(C)C(=O)c1ccc3c(c1)OCO3)O2,/,.,/,/,.,.
Cc1ccccc1C(=O)Nc1cccc(C(=O)N/N=C/c2ccccn2)c1,.,45.6,.,.,.,.
COc1cccc(-c2cc(N)nn2C(=O)Nc2ccc(Cl)cc2)c1,.,.,100,/,.,.
CCCN1C[C@H](C)[C@@H](OC)CN(C)C(=O)c2cc(NC(=O)c3cccc(F)c3)ccc2OC[C@H]1C,/,.,/,/,.,.
O=S(=O)(/N=C(\c1ccccc1)N1CCOCC1)c1cccs1,27.0,.,/,.,/,.
COc1ccc([N+](=O)[O-])cc1/C=N/NC(=O)CNC(=O)C(c1ccccc1)c1ccccc1,.,.,.,.,/,.
CCC(c1nnnn1C1CCCC1)N1CCN(c2ccccc2)CC1 (stereo unspecified),.,.,99,.,/,.
COc1ccc2nc(NC(=O)Nc3ccccc3OC)sc2c1,.,.,.,.,.,.
CC(C)c1cccc(O)c(=O)c1,.,.,.,/,.,.
O=C(CSCc1ccccc1)Nc1ccc(S(=O)(=O)Nc2ncccn2)cc1,.,/,98,.,.,.
COc1ccccc1N1CCN(CCCC(=O)c2ccc(F)cc2)CC1,.,.,.,.,.,.
CC12CC(NC(=O)N1c1cccc(C(=O)Nc3ncn[nH]3)c1)c1ccccc1O2 (stereo unspecified),.,21,.,.,/,.

# Screening results deposited in PubChem by several laboratories.
